RORg inh: ROR gamma (mouse) transcription inhibition. P51450. Drosophila S2 Gal4-RORgamma UAS-luciferase reporter, 20 h. Potency, µM (doses to about 53.6 µM), without a hit: top-dose activity change, negative = inhibition, usual class: inhibitors. hit rate 5.4% among 310,000. AID 2551; also: nearly all actives have a fitted effect of over 60% in size
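Schneider cells (Drosophila), stable Gal4 DBD–ROR gamma + UAS-luc; 1 hr cmpd preincubation; Cu2+ induction 700 uM final; 20 hr ambient; luminescence.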
VP16 counter: inhibits Gal4-VP16 luciferase reporter, ROR gamma counter-screen | Drosophila S2 Gal4-VP16 UAS-luciferase, luminescence, 20 h | Potency, µM (titrated, usually from 53.6 µM), inactives show at the top dose activity, negative = inhibition, hits mostly inhibitors | hit rate 3.5% among 310,000;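 also: Gal4-VP16 expression switched on by copper sulfate through the metallothionein promoter; nearly all actives have a fitted effect of over 50% in size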
TDP1 cell noCPT: qHTS for Inhibitors of human tyrosyl-DNA phosphodiesterase 1 (TDP1): qHTS in cells in absence of CPT; DT40 Tdp1-/- hTDP1 cells, no CPT, ATP luminescence, 48 h; AID 686978, 2013; Potency, µM (doses to about 46.2 µM), for the others: at the top dose activity change, negative = growth inhibition, actives largely listed as inhibitors; hit rate 15% among 420,000; also: nearly all actives have a fitted effect of over 55% in size
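Stably hTDP1-transfected Tdp1-null chicken DT40 cells were treated with library compounds minus camptothecin and grown for at least 48 hr at 37 °C, after which cellular ATP was quantified by luminescence.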
ELG1 DNA repair: inhibitors of ELG1-dependent DNA repair in HEK293T cells; hit rate 2.3% among 330,000; Potency, µM (series often up to 46.1 µM), for the others: top-dose activity change, negative = inhibition, hits mostly inhibitors; AID 504467; HEK293T ELG1-luciferase reporter, luminescence, 16 h; DNA damage induced by 5-fluorouridine; also: nearly all actives have a fitted effect of over 55% in size
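5-Fluorouridine DNA damage + compound/DMSO, 2,000 cells/well, 16 h, 37 °C/5% CO2. ONE-Glo, 30 min RT, luminescence. Readout = decrease in reporter signal.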
ALOX12 inh: blocks human arachidonate 12S-lipoxygenase; Potency, µM (titrated, usually from 108 µM), without a hit: at the highest dose activity change, negative = inhibition, actives largely listed as inhibitors; hit rate 1.1% among 580,000; P18054; purified 12hLO, xylenol orange hydroperoxide absorbance
Target sequence (P18054 whole entry, looked up): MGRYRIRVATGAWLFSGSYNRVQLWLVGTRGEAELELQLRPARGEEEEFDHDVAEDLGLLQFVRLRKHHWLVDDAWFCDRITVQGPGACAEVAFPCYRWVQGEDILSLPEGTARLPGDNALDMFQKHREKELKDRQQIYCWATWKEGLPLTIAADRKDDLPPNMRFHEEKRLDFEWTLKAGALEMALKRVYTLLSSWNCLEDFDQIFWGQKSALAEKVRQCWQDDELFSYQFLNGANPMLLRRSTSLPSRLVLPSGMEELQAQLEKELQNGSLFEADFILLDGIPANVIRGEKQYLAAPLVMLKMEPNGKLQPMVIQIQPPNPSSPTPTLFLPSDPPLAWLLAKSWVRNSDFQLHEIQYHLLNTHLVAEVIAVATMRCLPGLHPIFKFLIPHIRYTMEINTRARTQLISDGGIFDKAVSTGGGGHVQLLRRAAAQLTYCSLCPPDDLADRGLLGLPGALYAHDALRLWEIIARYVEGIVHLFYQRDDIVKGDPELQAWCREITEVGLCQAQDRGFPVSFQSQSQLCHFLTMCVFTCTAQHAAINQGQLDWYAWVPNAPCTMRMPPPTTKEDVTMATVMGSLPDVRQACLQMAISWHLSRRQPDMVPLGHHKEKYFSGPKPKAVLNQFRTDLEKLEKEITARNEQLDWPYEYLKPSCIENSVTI
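Purified human 12hLO (150 nM final) in 25 mM Hepes, 0.01% Triton X-100, pH 7.0 was preincubated 15 min at room temperature with compound. Then 40 uM arachidonic acid was added, 30 min. Hydroperoxide was read by Fe-XO absorbance ratio 573/405 nm.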
DT40 TDP1 CPT: growth inhibition of DT40 Tdp1-/-;hTDP1 cells with camptothecin (screen for TDP1 inhibitors). Potency, µM (series often up to 46.2 µM), for inactives: at the top dose activity change, negative = growth inhibition, actives largely listed as inhibitors. chicken DT40 Tdp1-/-;hTDP1 cells + 20 nM CPT, ATP luminescence, 48 h. hit rate 12% among 420,000; also: nearly all actives have a fitted effect of over 55% in size
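Chicken DT40 Tdp1-/- cells complemented with human TDP1, 400 cells/well, exposed to compounds plus 20 nM camptothecin for at least 48 h at 37 C; viability read as ATP content by CellTiter-Glo luminescence.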
* = called active by the depositor; u = inconclusive; x = not tested or not shown; [ ] = another dose, or the depositor's remark. An excerpt weighted towards active compounds, which were near 15% of everything screened. Calls follow the shape of the dose curve; as a rule, active = well fitted curve in the direction sought with a large enough effect; inconclusive = small, poorly fitted or top-dose-only effect, or another doubt; inactive = no such curve, though single readings can be large; an effect the other way counts as inactive or inconclusive. % is scaled to controls: 0 for no effect and ±100 for the full control effect; potency is read from the fitted curve at half-maximal effect.

SMILES | RORg inh | VP16 counter | TDP1 cell noCPT | ELG1 DNA repair | ALOX12 inh | DT40 TDP1 CPT
C1=Nc2ccccc2/C1=C/c1ccccc1 | x | x | 13µM* | x | x | 4.5µM*
COc1ccccc1-c1cc(C(F)(F)F)nc(S(=O)(=O)CCCC(=O)N2CCOCC2)n1 | 5.6µM* | 7.1µM* | 2.3µM* | u | 0% | 2.6µM*
C=C(C)[C@@H]1CC[C@@H](C)C[C@@H]1O | x | x | x | x | 15%[176 µM] | x
CC(NC(=O)C1CCCCC1)C(c1cccs1)N1CCOCC1 (centres undefined) | 0% | 4% | -1% | -3% | 17% | 3%
CNC(=O)c1cc(=O)n(CC(=O)Nc2ccc(C)c(C)c2)c2ccccc12 | x | x | x | x | 0% | x
CCC(=O)N1CCc2cc(Br)cc(S(=O)(=O)NCCc3cccc(C)c3)c21 | x | x | 23µM* | x | -17% | 16µM*
O=c1c2ccccc2[nH]c(=S)n1CC1CCCO1 (centres undefined) | x | x | -24% | x | -10% | 4%
N#C/C(=C\c1c(Oc2ccc(Br)cc2)nc2ccccn2c1=O)c1nc2ccccc2s1 | x | x | 16µM* | x | u | -73%
O=S(=O)(NCc1ccccc1)c1ccc(S(=O)(=O)N(Cc2ccccn2)C2CCCC2)cc1 | u | -10% | 18µM* | 21µM* | -13% | u
COc1ccc2c(C)c(CCC(=O)N3CCN(Cc4ccccc4)CC3)c(=O)oc2c1 | x | x | x | x | -2% | x
CC(C)N(Cc1nccn1C)C(=O)c1cc(COc2ccc3ncccc3c2)on1 | -67% | u | 10µM* | -13% | -15% | u
CCNc1nc(NCC)n2c(SC(C(=O)Nc3cc(C)ccc3C)c3ccccc3)nnc2n1 (centres undefined) | 4% | 1% | 12µM* | u | -1% | u
CC(C)COc1ccc(CNC(=S)N/N=C/c2ccc([N+](=O)[O-])cc2)cc1 | 1.4µM* | 4.5µM* | -28% | u | -17% | -13%
S=C(NCCc1ccccc1)Nc1c(Cl)cccc1Cl | 13µM* | -27% | 23µM* | 6% | u | u
CCCn1c(C)cc(C(=O)CSc2nc3cc(S(N)(=O)=O)ccc3n2CC)c1C | x | x | x | x | -24% | x
O=C(NCCC1=CCCCC1)c1ccc(F)c(S(=O)(=O)N2CCOCC2)c1 | u | 2% | u | u | 0% | -24%
COc1cccc(C2CC(c3cccc(NS(C)(=O)=O)c3)=NN2C(=O)c2ccccc2)c1OC (centres undefined) | 2µM* | -13% | 21µM* | -30% | -26% | 23µM*
COc1ccc(/C(C#N)=C/c2c(-c3ccc(Cl)cc3)nc3c(C)cccn23)cc1 | u | 1% | 18µM* | -13% | 0% | u
Cc1noc(/C=C/c2ccco2)c1S(=O)(=O)N1CCC(C(=O)N2c3ccccc3CC2C)CC1 (centres undefined) | 23% | 3% | 18µM* | u | -29% | 15µM*
CCOc1c(C(=O)OC)sc2ccc(NC(=O)c3ccccc3F)cc12 | x | x | x | x | 1% | x
CN(CCCNC(=O)c1cn(C)c2ccc(S(=O)(=O)N(C)C)cc2c1=O)c1ccccc1 | 29% | -6% | u | u | -2% | 18µM*
CCc1ccccc1NC(=O)Nc1ccc2snnc2c1 | x | x | 21µM* | x | -25% | 18µM*
FC(F)(F)c1nnc(Nc2ccc(Cl)cc2)s1 | 12% | -5% | u | 10µM* | 0% | u
CN(C)CCCNc1oc(/C=C/c2cccs2)nc1C#N | x | x | x | x | -27% | x
CCN1CCN(CCCOc2ccc(-c3ccccc3)cc2)CC1 | 14% | -19% | u | u | -5% | u
SMILES | RORg inh | VP16 counter | TDP1 cell noCPT | ELG1 DNA repair | ALOX12 inh | DT40 TDP1 CPT
S=C(Nc1ccc2[nH]ccc2c1)NC1CCCCC1 | 11µM* | -16% | -11% | u | u | -12%
CC(=O)c1cccc(NC(=O)c2nc(-c3ccc(C)cc3)n3c2CCCCC3)c1 | x | x | x | x | -3% | x
CC(Cn1ccc2ccccc21)NC1CCN(c2ccc(C(=O)N(C)C)cc2)CC1 (centres undefined) | x | x | x | x | 25% | x
CN1C(=O)[C@H]2[C@@H](c3ccc(C(F)(F)F)cc3)N[C@]3(CCCN(Cc4ccc(F)cc4)C3=O)[C@H]2C1=O | x | x | 7.3µM* | x | u | 9.2µM*
CC1=C(C(=O)N2CCOCC2)CC(CC(=O)NC2CC2)C(=O)N1Cc1ccc(C(C)(C)C)cc1 (centres undefined) | x | x | -28% | x | 21% | -26%
Cc1nn(C)c2c1c(-c1ccccc1)cc(=O)n2Cc1ccccc1C#N | x | x | u | x | -19% | 23µM*
Cc1ccc(S(=O)(=O)N2CCOCC2)cc1NC(=O)COc1cccc(-n2cnnn2)c1 | x | x | -18% | -7% | 7% | -12%
COc1cccc(-c2cc(C3CCN(S(=O)(=O)c4ccc(C#N)cc4)CC3)[nH]n2)c1 | x | x | x | x | 16% | x
COc1cccc(/C=C/C(=O)c2cccc([N+](=O)[O-])c2)c1 | -101% | 4.5µM* | u | u | 4% | u
N#Cc1c(N)[nH]c2ccc(Sc3ccccc3)cc12 | x | x | 0.73µM* | x | u | 0.73µM*
COc1cccc(S(=O)(=O)NCC2Cn3cccc3C(=O)N2C)c1 (centres undefined) | x | x | x | x | 17% | x
CC1CCc2sc(C(=O)OCC(=O)NCc3ccc(F)cc3)cc2C1 (centres undefined) | -40% | u | 15µM* | 7% | -10% | 21µM*
COc1ccc(NC(=O)C2(C)CCN2Cc2csc3ccccc23)cc1OC (centres undefined) | x | x | 15µM* | x | -4% | 15µM*
S=C(NCc1ccccc1)NNc1nc2ccccc2[nH]1 | 4.5µM* | -9% | u | -15% | 32µM* | u
COc1cc(-c2noc(-c3ccc(S(=O)(=O)N4CCOCC4)o3)n2)ccc1OC(C)C | x | x | x | x | 22% | x
O=C(Nc1ccc(F)cc1)c1cccnc1Oc1ccccc1 | 23% | 2% | 5% | -3% | 0% | 0%
O=[N+]([O-])c1ccc(-c2nc(Nc3ccc(I)cc3)c3ccccc3n2)cc1 | x | x | x | x | -11% | x
CN(C)c1cc(N2CCCC(NC(=O)c3ccnn3C)C2)ncn1 (centres undefined) | x | x | x | x | 17% | x
COc1ccc(CN2CCN(C(=O)c3c(-c4ccccc4)noc3C)CC2)cc1F | x | x | 23µM* | u | -1% | u
